Reference: PubChem BioAssay (Tox21)
Inconclusive results are not listed. Calls of active or inactive are those of the source. Unless noted, calls come from the whole dose curve.

Key:
[1] = Nuclear factor erythroid 2-related factor 2/antioxidant responsive element (Nrf2/ARE) small molecule agonists: qHTS cell viability counter screen in human keratinocytes (AID 1919968; active = well fitted curve in the direction sought with a large enough effect in the repeat runs; an effect the other way counts as inactive or inconclusive; note: nearly all actives have a fitted effect of over 55% in size)
Procedure, shortened: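 Viability counter-screen: KeratinoSens reporter cells, DMSO-delivered compounds, 23 h at 37 C, CellTiter-Fluor fluorescence.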

[2] = Nuclear factor erythroid 2-related factor 2/antioxidant responsive element (Nrf2/ARE) small molecule agonists: luciferase reporter gene qHTS assay in human keratinocytes (AID 1919969); note: nearly all actives have a fitted effect of over 35% in size
[3] = target: Gonadotropin-releasing hormone receptor (Homo sapiens) (UniProt P30968); experiment: Human gonadotropin-releasing hormone receptor (GnRHR) small molecule agonists, calcium flux assay in GnRHR-HEK293 cells (AID 1920063); note: nearly all actives have a fitted effect of over 35% in size
Procedure, shortened: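 Tox21-format agonist screen using human GnRHR-expressing HEK293 cells and a fluorescent calcium dye; kinetic 3-min fluorescence reading after compound addition, 15-point concentration series run in triplicate.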

[4] = target: KiSS-1 receptor (Homo sapiens) (UniProt Q969F8); experiment: Human kisspeptin (KISS1R) small molecule agonists, calcium flux assay in KISS1R-HEK293 cells (AID 1920064; active = well fitted curve in the direction sought with a large enough effect in the repeat runs; an effect the other way counts as inactive or inconclusive)
Procedure, shortened: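 Intracellular calcium mobilization in KISS1R-HEK293 cells was recorded by fluorescence (Ex/Em 480/540) for 3 min following compound addition to cells pre-loaded 1 h with calcium dye.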

[5] = G protein-coupled receptor (GPCR) small molecule agonists, calcium flux assay: HEK293 wild type cell line counter screen (AID 1920065)
Procedure, shortened: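 In this agonist-mode screen, ATP is the positive control and DMSO the vehicle. Cells grow 18 h before a 1 h dye incubation at 37 C; signal is taken at Ex/Em 480/540 over 3 min.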

[6] = p53 small molecule agonists, cell-based qHTS assay with human liver microsomes (AID 1963577);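 note: p53 response element beta-lactamase reporter cells with liver microsomes plus NADPH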
Procedure, shortened: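 Reporter activation was measured by LiveBLAzer fluorescence intensity in p53RE-bla cells, which had been exposed to compounds for 16 h at 37 C alongside 0.5 mg/mL human liver microsomes and 0.5 mg/mL NADPH (final concentrations).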

[7] = p53 small molecule agonists, cell-based qHTS assay with rat liver microsomes (AID 1963578)
Procedure, shortened: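 Compound in DMSO added to p53RE-bla cells 5 h post-plating; rat microsomes/NADPH 0.5 mg/mL final; 16 h, 37 C; LiveBLAzer 2 h RT.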

[8] = p53 small molecule agonists, cell-based qHTS assay with human liver microsomes: qHTS cell viability counter screen (AID 1963579); note: nearly all actives have a fitted effect of over 45% in size
Procedure, shortened: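 HLM-supplemented (0.5 mg/mL final) and NADPH-supplemented (0.5 mg/mL final) p53RE-bla cultures, 4,000 cells per well, were dosed with compounds in DMSO for 16 h at 37 C; luminescent ATP detection (CellTiter-Glo, 30 min, room temperature) quantified surviving cells.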

[9] = p53 small molecule agonists, cell-based qHTS assay with rat liver microsomes: qHTS cell viability counter screen (AID 1963580); note: nearly all actives have a fitted effect of over 45% in size
Procedure, shortened: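 p53RE-bla HCT-116 cells (4,000/well) rested 5 h at 37 C, then given Tox21 compounds in DMSO with rat liver microsomes (0.5 mg/mL final) plus NADPH (0.5 mg/mL final) for 16 h at 37 C. Viability read by CellTiter-Glo luminescence after 30 min at room temperature.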

[10] = p53 small molecule agonists, cell-based qHTS assay: qHTS cell viability counter screen (AID 1963581); note: nearly all actives have a fitted effect of over 45% in size
Procedure, shortened: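 Compounds are pinned onto HCT-116 p53RE-bla cells and left 16 h at 37 C. Following the reporter FRET read, ATP is quantified by CellTiter-Glo luminescence after 30 min at room temperature.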

[11] = p53 small molecule agonists, cell-based qHTS assay (AID 1963582; active = well fitted activation curve with a large enough effect in the signal ratio in the repeat runs, not every such curve was filed as active; the % refers to the signal ratio)
Procedure, shortened: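 Agonist activity was scored from beta-lactamase FRET fluorescence in p53RE-bla cells treated 16 h at 37 C with compounds in DMSO, substrate incubation being 2 h at room temperature.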

[12] = target: 5-hydroxytryptamine receptor 2A (Homo sapiens) (UniProt P28223); experiment: 5-hydroxytryptamine receptor 2A (HTR2A) small molecule antagonists, cell-based qHTS assay (AID 1963586); note: nearly all actives have a fitted effect of over 45% in size
Procedure, shortened: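 Antagonist-mode intracellular calcium assay: DOI (4 nM) added after 5 min compound pre-incubation at room temperature to dye-loaded HTR2A-CHO cells. Fluorescence followed for 3 min, sampled every second.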

[13] = target: 5-hydroxytryptamine receptor 2A (Homo sapiens) (UniProt P28223); experiment: 5-hydroxytryptamine receptor 2A (HTR2A) small molecule agonists, cell-based qHTS assay (AID 1963587); note: nearly all actives have a fitted effect of over 30% in size
Procedure, shortened: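 HTR2A-CHO cells, plated 18 h at 37 C/5% CO2, dye-loaded 1 h at 37 C; compounds in DMSO added by pin tool (agonist mode). Intracellular calcium flux read as kinetic fluorescence on FDSS over 2 min at 1 s intervals.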

[14] = target: Muscarinic acetylcholine receptor M1 (Homo sapiens) (UniProt P11229); experiment: Cholinergic receptor muscarinic 1 (CHRM1) small molecule antagonists, cell-based qHTS assay (AID 1963588); note: nearly all actives have a fitted effect of over 40% in size
Procedure, shortened: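 CHRM1-CHO calcium-flux assay, antagonist mode. Cells were seeded 18 h, dye-loaded 1 h at 37 C and given compound for 5 min at RT, then acetylcholine was added at 50nM. FDSS fluorescence was read 3 min; 15 concentrations, three runs.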

[15] = target: Muscarinic acetylcholine receptor M1 (Homo sapiens) (UniProt P11229); experiment: Cholinergic receptor muscarinic 1 (CHRM1) small molecule agonists, cell-based qHTS assay (AID 1963589); note: nearly all actives have a fitted effect of over 35% in size
Procedure, shortened: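 Stable CHRM1-CHO cells (human receptor) were incubated 18 h, dye-loaded for 1 h at 37 C and exposed to test compounds for agonist activity, with calcium-dependent fluorescence followed kinetically.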

[16] = cAMP Responsive Elements (CRE) small molecule agonists, cell-based qHTS assay (AID 1963590)
Procedure, shortened: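 FRET-based beta-lactamase readout (LiveBLAzer B/G, 2 h RT) quantified CRE activation in HEK 293T CRE-bla cells after 3 h treatment with DMSO-dissolved compounds.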

[17] = target: Beta-2 adrenergic receptor (Homo sapiens) (UniProt P07550); experiment: Adrenergic beta2 receptor (ADRB2) small molecule antagonists, cell-based qHTS assay (AID 1963592); note: series mostly up to about 92 µM; nearly all actives have a fitted effect of over 50% in size
Procedure, shortened: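 Cells (CHO, stable ADRB2 overexpression) incubated 18-20hr at 37C; compounds added from DMSO; agonist mix (1nM isoproterenol, 100uM IBMX, 25uM Ro-20-1724) added; 0.5hr RT; d2-cAMP and anti-cAMP-cryptate added; 1hr RT; 665/615 nm read.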

[18] = target: D(2) dopamine receptor (Homo sapiens) (UniProt P14416); experiment: Dopamine D2 receptor (DRD2) small molecule agonists, cell-based qHTS assay (AID 1963594); note: nearly all actives have a fitted effect of over 35% in size
Procedure, shortened: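 HEK293 cells stably expressing DRD2 were cultured 24 h at 37 C, then given Ro20-1724 (0.1 mM final) and compounds for 10 min at room temperature. NKH477 (200nM) was then added for 30 min. cAMP was read by HTRF.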

[19] = target: D(2) dopamine receptor (Homo sapiens) (UniProt P14416); experiment: Dopamine D2 receptor (DRD2) small molecule antagonists, cell-based qHTS assay (AID 1963595; active = well fitted inhibition curve with a large enough effect in the signal ratio in the repeat runs, with a control signal flat; the % refers to the signal ratio)
Procedure, shortened: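 Human DRD2 antagonist qHTS measuring cAMP by HTRF. The cells are exposed to compound for 10 min, then to NKH477 (200 nM) and quinpirole (12 nM) for 30 min at RT, with Ro20-1724 (0.1 mM) present throughout.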

[20] = cAMP Responsive Elements (CRE) small molecule antagonists, cell-based qHTS assay (AID 1963591; active = well fitted inhibition curve with a large enough effect in the signal ratio in the repeat runs, not every such curve was filed as active; the % refers to the signal ratio)
Procedure, shortened: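 qHTS in CRE-bla HEK 293T cells: compound in DMSO, then 0.25 uM NKH477 (final), 3 h at 37 °C/5% CO2; beta-lactamase FRET read-out after 2 h substrate incubation.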
% is set by controls: 0 for no effect and ±100 for the full control effect.

Sequence of Gonadotropin-releasing hormone receptor (Homo sapiens) (P30968 whole entry, looked up): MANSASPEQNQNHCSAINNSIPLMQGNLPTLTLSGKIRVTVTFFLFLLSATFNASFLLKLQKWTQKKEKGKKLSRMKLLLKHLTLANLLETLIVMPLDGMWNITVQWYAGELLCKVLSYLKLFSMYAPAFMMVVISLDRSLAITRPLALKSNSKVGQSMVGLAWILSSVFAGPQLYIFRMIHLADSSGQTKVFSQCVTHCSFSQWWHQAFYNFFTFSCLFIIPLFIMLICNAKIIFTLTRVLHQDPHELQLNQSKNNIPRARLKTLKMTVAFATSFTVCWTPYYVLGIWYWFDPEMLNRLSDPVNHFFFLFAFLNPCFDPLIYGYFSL
Sequence of Muscarinic acetylcholine receptor M1 (Homo sapiens) (P11229 whole entry, looked up): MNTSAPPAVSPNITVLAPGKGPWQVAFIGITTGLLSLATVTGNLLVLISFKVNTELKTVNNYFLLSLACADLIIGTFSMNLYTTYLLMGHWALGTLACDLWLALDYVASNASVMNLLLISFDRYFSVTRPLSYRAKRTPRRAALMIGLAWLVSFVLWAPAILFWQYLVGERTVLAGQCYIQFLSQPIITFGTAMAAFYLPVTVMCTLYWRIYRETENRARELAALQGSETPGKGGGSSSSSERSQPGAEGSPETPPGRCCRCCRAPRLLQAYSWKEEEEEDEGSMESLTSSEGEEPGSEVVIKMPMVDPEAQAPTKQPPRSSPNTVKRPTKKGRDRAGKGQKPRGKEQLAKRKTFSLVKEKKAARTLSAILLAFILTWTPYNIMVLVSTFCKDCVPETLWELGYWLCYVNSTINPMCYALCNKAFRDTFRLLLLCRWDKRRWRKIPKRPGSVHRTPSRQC
Sequence of 5-hydroxytryptamine receptor 2A (Homo sapiens) (P28223 whole entry, looked up): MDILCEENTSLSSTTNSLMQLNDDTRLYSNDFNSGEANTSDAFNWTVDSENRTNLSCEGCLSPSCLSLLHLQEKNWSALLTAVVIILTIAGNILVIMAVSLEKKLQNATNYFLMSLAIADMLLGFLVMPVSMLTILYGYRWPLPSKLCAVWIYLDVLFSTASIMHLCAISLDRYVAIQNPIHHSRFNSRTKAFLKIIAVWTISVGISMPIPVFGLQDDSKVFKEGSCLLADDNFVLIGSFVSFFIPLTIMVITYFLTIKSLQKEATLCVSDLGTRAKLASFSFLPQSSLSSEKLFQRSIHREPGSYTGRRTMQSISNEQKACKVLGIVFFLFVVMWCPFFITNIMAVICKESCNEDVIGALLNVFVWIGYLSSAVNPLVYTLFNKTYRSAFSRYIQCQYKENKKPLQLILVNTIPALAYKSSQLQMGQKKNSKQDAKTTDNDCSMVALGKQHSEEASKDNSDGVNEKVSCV
Sequence of D(2) dopamine receptor (Homo sapiens) (P14416 whole entry, looked up): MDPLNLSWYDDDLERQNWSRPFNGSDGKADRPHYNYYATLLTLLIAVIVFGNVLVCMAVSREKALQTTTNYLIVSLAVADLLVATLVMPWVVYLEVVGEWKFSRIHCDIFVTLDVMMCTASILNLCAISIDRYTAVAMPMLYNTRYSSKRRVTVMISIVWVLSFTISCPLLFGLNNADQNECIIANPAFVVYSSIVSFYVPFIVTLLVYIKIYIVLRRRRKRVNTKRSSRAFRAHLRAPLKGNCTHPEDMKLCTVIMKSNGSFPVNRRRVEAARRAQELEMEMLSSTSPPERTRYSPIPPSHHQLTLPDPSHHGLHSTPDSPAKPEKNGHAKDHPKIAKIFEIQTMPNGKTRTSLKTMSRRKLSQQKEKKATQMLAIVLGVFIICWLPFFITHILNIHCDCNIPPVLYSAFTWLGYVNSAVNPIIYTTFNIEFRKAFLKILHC
Sequence of Beta-2 adrenergic receptor (Homo sapiens) (P07550 whole entry, looked up): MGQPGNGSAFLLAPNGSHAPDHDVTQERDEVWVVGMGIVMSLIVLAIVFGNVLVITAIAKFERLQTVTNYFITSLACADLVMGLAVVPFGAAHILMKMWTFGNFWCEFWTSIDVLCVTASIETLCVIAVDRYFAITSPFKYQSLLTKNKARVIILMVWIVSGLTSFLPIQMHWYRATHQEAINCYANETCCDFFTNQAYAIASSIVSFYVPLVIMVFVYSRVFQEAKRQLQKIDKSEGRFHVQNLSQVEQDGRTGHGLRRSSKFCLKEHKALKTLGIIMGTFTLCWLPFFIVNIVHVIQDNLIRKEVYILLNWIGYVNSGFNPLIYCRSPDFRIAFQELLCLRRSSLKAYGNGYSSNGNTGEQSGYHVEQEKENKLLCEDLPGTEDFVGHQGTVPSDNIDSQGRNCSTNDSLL
Sequence of KiSS-1 receptor (Homo sapiens) (Q969F8 whole entry, looked up): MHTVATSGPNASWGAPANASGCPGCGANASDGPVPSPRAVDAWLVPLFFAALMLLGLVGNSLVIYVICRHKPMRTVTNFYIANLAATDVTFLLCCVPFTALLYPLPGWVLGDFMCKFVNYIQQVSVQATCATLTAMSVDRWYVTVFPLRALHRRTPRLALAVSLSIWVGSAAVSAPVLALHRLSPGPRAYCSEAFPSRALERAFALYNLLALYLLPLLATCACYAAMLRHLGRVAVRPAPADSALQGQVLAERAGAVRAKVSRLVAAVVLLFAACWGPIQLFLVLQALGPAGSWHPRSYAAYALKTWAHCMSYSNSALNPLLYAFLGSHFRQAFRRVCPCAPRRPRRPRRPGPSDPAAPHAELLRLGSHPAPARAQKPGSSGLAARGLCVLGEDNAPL

CC(=O)C=O
inactive: Potency [1] | Potency [2] | Potency [3] | outcome [4] | outcome [5] | Potency [6] | Potency [7] | Potency [8] | Potency [9] | Potency [10] | Potency [11] | Potency [12] | Potency [13] | Potency [14] | Potency [15] | Potency [16] | Potency [17] | Potency [18] | Potency [19]

C=CC(OCC)OCC
inactive: Potency [1] | Potency [2] | Potency [3] | outcome [4] | outcome [5] | Potency [6] | Potency [7] | Potency [8] | Potency [9] | Potency [10] | Potency [11] | Potency [12] | Potency [13] | Potency [14] | Potency [15] | Potency [16] | Potency [17] | Potency [18] | Potency [19]

O=[N+]([O-])c1ccc2[nH]ncc2c1
inactive: Potency [1] | Potency [2] | Potency [3] | outcome [4] | outcome [5] | Potency [6] | Potency [7] | Potency [8] | Potency [9] | Potency [10] | Potency [11] | Potency [12] | Potency [13] | Potency [14] | Potency [15] | Potency [20] | Potency [17] | Potency [18] | Potency [19]

S=c1[nH][nH]c(=S)s1
inactive: Potency [1] | Potency [2] | Potency [3] | outcome [4] | outcome [5] | Potency [6] | Potency [7] | Potency [8] | Potency [9] | Potency [10] | Potency [11] | Potency [12] | Potency [13] | Potency [14] | Potency [15] | Potency [16] | Potency [17] | Potency [18] | Potency [19]

CC1=CC(=O)CC(C)(C)C1(O)/C=C/C(C)=C\C(=O)O (centres undefined)
inactive: Potency [1] | Potency [2] | Potency [3] | outcome [4] | outcome [5] | Potency [6] | Potency [7] | Potency [8] | Potency [9] | Potency [10] | Potency [11] | Potency [12] | Potency [13] | Potency [14] | Potency [15] | Potency [16] | Potency [17] | Potency [18] | Potency [19]

CCCCCCCCCCOc1cc2c(=O)c(C(=O)OCC)c[nH]c2cc1OCC
inactive: activity change, negative = cytotoxicity [1] -4.24% [at 8.39 µM] | activity, positive = activation [2] -2.6% [at 8.39 µM] | activity change [3] 0.343% [at 5.22 µM, active compounds read high] | activation [4] -0.128% [at 6.97 µM] | activation [5] 0.101% [at 5.23 µM] | activation [6] 2.59% [at 5.99 µM] | activation [7] 0.878% [at 5.99 µM] | activity change, negative = cytotoxicity [8] 0.282% [at 5.99 µM] | activity change, negative = cytotoxicity [9] 11.2% [at 5.99 µM] | activity change, negative = cytotoxicity [10] -13% [at 5.99 µM] | activation [11] 4.71% [at 5.99 µM] | activity, negative = inhibition [12] 23.4% [at 5.62 µM] | activation [13] 1.5% [at 7.02 µM] | activity, negative = inhibition [14] -9.72% [at 5.58 µM] | activation [15] 0.0185% [at 6.97 µM] | activity change, negative = inhibition [20] 0.102% [at 8.39 µM] | activity change, negative = inhibition [17] 4.81% [at 8.39 µM] | activation [18] -15.9% [at 8.39 µM] | activity change, negative = inhibition [19] 8.14% [at 8.38 µM]
